The full ranking holds about 68,000 sequences; the median of “fluorescence intensity (a.u.)” is about 9,100, and the highest 2% start at about 16,000. What follows is part of a selection rich in the highest values, with near analogues and random picks from the rest.

Sequence of OsWRKY34 (Q0JBA9 entry or part of it): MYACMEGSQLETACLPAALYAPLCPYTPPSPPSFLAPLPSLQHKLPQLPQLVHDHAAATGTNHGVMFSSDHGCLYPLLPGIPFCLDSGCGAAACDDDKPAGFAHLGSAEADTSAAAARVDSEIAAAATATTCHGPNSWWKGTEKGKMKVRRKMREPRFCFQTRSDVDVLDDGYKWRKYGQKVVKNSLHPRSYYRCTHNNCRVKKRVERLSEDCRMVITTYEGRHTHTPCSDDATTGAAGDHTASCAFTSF

For the test, the target named is OsWRKY34 (Oryza sativa, UniProt Q0JBA9 1-250). Put plainly: protein-binding microarray (RPBM); PBS, 2% BSA, 51.3 ng/ul salmon testes DNA, 50 uM zinc acetate, 200 nM TF, 25 C, 1 h; high values mean tight binding. The following applies: protein: recombinant; tags: N-terminal polyhistidine and DsRed monomer fusion (pET32a); label: CyDye5-dUTP incorporated in the synthesized complementary strand; 3' TTTTT single-stranded linker to array surface; dsDNA, one strand shown. Put shortly:
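Transcription factors were made in E. coli BL21-CodonPlus as N-terminal fusions to a polyhistidine tag and DsRed, then purified on Ni–NTA. After primer extension with Cy5-dUTP and blocking with 2% BSA, a custom Agilent array was exposed for 1 h at 25 °C to 200 nM protein in PBS, 2% BSA, salmon testes DNA and 50 µM zinc acetate. Washed arrays were scanned on an Axon 4000B, and the binding signal is per-feature fluorescence intensity in arbitrary units.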
As to “ATTTTTTTTCTAGTCAAACTTTGTTAAGTTTGACCAAAATCGGAGTCACCTAGTGCAG”, the binding signal was 9790 fluorescence intensity (a.u.).
Regarding “CTCCTGGCAACCCCATGCACTGCTTTTGCTGCCCTTAAGTCGGAGTCACCTAGTGCAG”, the binding signal was 8620 fluorescence intensity (a.u.).
Consider “ACTTTTAAACCCATGTTTTACCATTCATCTTAATAAAAAACGGAGTCACCTAGTGCAG”, for which the binding signal is 8840 fluorescence intensity (a.u.).
For the sequence “AGTGCTGGAGGAGGGAGGCGGGGAGGGGAGCCATCAGCCACGGAGTCACCTAGTGCAG”, the binding signal is 17300 fluorescence intensity (a.u.).
In the case of “TGTCGTCCTTCAGGCCAACTTTGTCTTCCTTTGTTTCGACCGGAGTCACCTAGTGCAG”, the binding signal is 16400 fluorescence intensity (a.u.).
With “ATCAACCAGTAATCAATTGACCAAGCGGTTCTTGCGCCTACGGAGTCACCTAGTGCAG”, the binding signal is 9780 fluorescence intensity (a.u.).
The result for “TCTGTGTTGGCGAGAGTTGGTGTCTGGAATTGGGCTTGGTCGGAGTCACCTAGTGCAG” reads 9200 fluorescence intensity (a.u.).
The result for “GAGGGAGTATTATCTTCTGAACATATGTTTGACCATTGGACGGAGTCACCTAGTGCAG” reads 8940 fluorescence intensity (a.u.).
“CCACCACCACCACGCCACGGCAGCCGCACCGCACCGCACCCGGAGTCACCTAGTGCAG”: the binding signal is 8390 fluorescence intensity (a.u.).
Take “GCTGTGGTCATGGACAGGGGACGGGCTGGGGTCGTCGCGCCGGAGTCACCTAGTGCAG”: the binding signal is 8090 fluorescence intensity (a.u.).
Turning to “GTGGCGGCGGGTGGGGCCCATCTCATGGCTGCTGCCTCTGCGGAGTCACCTAGTGCAG”, the binding signal was 10800 fluorescence intensity (a.u.).
Regarding “CTACACTGTCTTGCTCGCTCATTGTCTCTCTCTGCATTTGCGGAGTCACCTAGTGCAG”, the binding signal was 8580 fluorescence intensity (a.u.).
Turning to “CCCCAACCCGCCGCCAGCCACCGAGCTCGCCACCGTCTCCCGGAGTCACCTAGTGCAG”, the binding signal is 8970 fluorescence intensity (a.u.).
Take “GGGAGAGGGGTGTGGGGCGGAGAGGGAGAGGGAGATGGGACGGAGTCACCTAGTGCAG”: the binding signal was 9680 fluorescence intensity (a.u.).
Take “GTGTTGTGTTCATCTCCTTCGTTTACTTCTCTTCTCCTCTCGGAGTCACCTAGTGCAG”: the binding signal is 11500 fluorescence intensity (a.u.).
As to “ACCCATCCATCGCCAGCCATGCACACCCTCGCTCTGACGACGGAGTCACCTAGTGCAG”, the binding signal was 8640 fluorescence intensity (a.u.).
For “AATGGATATCAGGATATGAAGCTCAAAGTTATCGGTTATTCGGAGTCACCTAGTGCAG”, the binding signal was 8240 fluorescence intensity (a.u.).
Consider “ACGTTATTTATTGTTTTAGGTTCAATCTACGAGTTTCTTTCGGAGTCACCTAGTGCAG”, for which the binding signal was 10700 fluorescence intensity (a.u.).
As for “TGGAAAGAGGAGGGCGGGGAGAGGACTGGGGAGGGCGGGGCGGAGTCACCTAGTGCAG”, the binding signal was 17700 fluorescence intensity (a.u.).
Consider “CTGATCGAATACTCTAGCATTGCGATCTTTCCAAATTTGCCGGAGTCACCTAGTGCAG”, for which the binding signal is 8510 fluorescence intensity (a.u.).
Consider “GATGCCTGCCAATCTGCCATGCCATTATATCTGCAGTTCTCGGAGTCACCTAGTGCAG”, for which the binding signal is 12000 fluorescence intensity (a.u.).
The result for “CACATCAAATTTATTTTCTCCCAAAATGAGGCGCGCAACACGGAGTCACCTAGTGCAG” reads 8670 fluorescence intensity (a.u.); that for “CATATCAGTGGTTAACTGTGCTGTCTCAGTTGATCTCCCGCGGAGTCACCTAGTGCAG”, 8360 fluorescence intensity (a.u.); that for “TGTTTGGTGCTGTCGGTACATGGGTGGTGGTTTTTTCTTTCGGAGTCACCTAGTGCAG”, 17500 fluorescence intensity (a.u.).
The result for “GCCGCCGCCTCGCTCCCCATGGCGTCCGTACACTCCGGCGCGGAGTCACCTAGTGCAG” reads 10300 fluorescence intensity (a.u.); that for “TGTTCTTGCTACGCTGGGAGGGGAGGGGTGGCGCCGCGGCCGGAGTCACCTAGTGCAG”, 21700 fluorescence intensity (a.u.).
As to “AGATTTGACTATCCTGCTGGAATCCGGTAACAATTTTTCACGGAGTCACCTAGTGCAG”, the binding signal was 9560 fluorescence intensity (a.u.).
Consider “CCTTCTATTTTTCCGTCACATCAAATGTTTGGACACATGTCGGAGTCACCTAGTGCAG”, for which the binding signal was 9670 fluorescence intensity (a.u.).
Consider “GCACCAAGGCCAATACTTGTCCGGATCACCAAGGACACCTCGGAGTCACCTAGTGCAG”, for which the binding signal is 8020 fluorescence intensity (a.u.).
Consider “CCCTCCGCTGAGGTTGCGGTTGATGATCTTTCATCAGTGACGGAGTCACCTAGTGCAG”, for which the binding signal was 8590 fluorescence intensity (a.u.).
“CTCTCGGTCGTCGGCCTCGTCCTCCGGGCCGGCATTCATCCGGAGTCACCTAGTGCAG”: the binding signal is 8560 fluorescence intensity (a.u.).
For the sequence “AGTTGTCCTGCTTTTTTGCTTTCCTAATCTGTTTCCATTTCGGAGTCACCTAGTGCAG”, the binding signal was 13300 fluorescence intensity (a.u.).
In the case of “ATAGTTTGTTGTTTCCCAGACATAATTTTTACTAGCTTATCGGAGTCACCTAGTGCAG”, the binding signal was 9630 fluorescence intensity (a.u.).
With “AACGATGACGACGTGTGCGCGCTGTTGTTTTTTTGTCCCACGGAGTCACCTAGTGCAG”, the binding signal is 19700 fluorescence intensity (a.u.).
“GTCTTCCCCTAGCGCCGCCGCCTCCACCTCCGCCGCCGTCCGGAGTCACCTAGTGCAG”: the binding signal was 8700 fluorescence intensity (a.u.).
Take “GGATTGCCGGTTTTTGGTGTCCTTTTCGCATCAGCTTTAGCGGAGTCACCTAGTGCAG”: the binding signal was 9120 fluorescence intensity (a.u.).
As for “TTTGTGGGGCTCTCTCTTTGATGCTTTCTTCTCTTTAGCTCGGAGTCACCTAGTGCAG”, the binding signal was 10000 fluorescence intensity (a.u.).
Consider “TTTCTTTCTTTCTTTCTTGGGATCTTTTCCTTCTTTTTTTCGGAGTCACCTAGTGCAG”, for which the binding signal is 12600 fluorescence intensity (a.u.).
As for “CAGAGCTCTTCCTGCTGTACCTACCAAGCTCTTACTTTGACGGAGTCACCTAGTGCAG”, the binding signal was 8060 fluorescence intensity (a.u.).
Regarding “CGACAAAATTCAACCGTAATTTCAACGTTTTCCTAACTTTCGGAGTCACCTAGTGCAG”, the binding signal was 8990 fluorescence intensity (a.u.).
The result for “CACCATTGGGATGGGTGCCTATTTCTTGGAGACCGTTGACCGGAGTCACCTAGTGCAG” reads 17300 fluorescence intensity (a.u.); that for “CACCCTCTCCCGTGTTCCACCCCGCCCGCGAATCATATCCCGGAGTCACCTAGTGCAG”, 9340 fluorescence intensity (a.u.); that for “TTTTCTTCTTTCTTTCTCTCTGTCTTGTTCAATTTTTTCTCGGAGTCACCTAGTGCAG”, 11800 fluorescence intensity (a.u.).
